Shown is part of a subset that was picked to be rich in hits.
STK33 inh – inhibitors of human STK33 kinase; Q9BYT3; ADP-Glo luminescence, MBP substrate; inhibition, % at 12.5 µM; 0.44% of 27,000 active; AID 2322; in the data active = inhibition above about 20%; inconclusive = no clear call, values can overlap the other calls
Target sequence (Q9BYT3 whole entry, looked up): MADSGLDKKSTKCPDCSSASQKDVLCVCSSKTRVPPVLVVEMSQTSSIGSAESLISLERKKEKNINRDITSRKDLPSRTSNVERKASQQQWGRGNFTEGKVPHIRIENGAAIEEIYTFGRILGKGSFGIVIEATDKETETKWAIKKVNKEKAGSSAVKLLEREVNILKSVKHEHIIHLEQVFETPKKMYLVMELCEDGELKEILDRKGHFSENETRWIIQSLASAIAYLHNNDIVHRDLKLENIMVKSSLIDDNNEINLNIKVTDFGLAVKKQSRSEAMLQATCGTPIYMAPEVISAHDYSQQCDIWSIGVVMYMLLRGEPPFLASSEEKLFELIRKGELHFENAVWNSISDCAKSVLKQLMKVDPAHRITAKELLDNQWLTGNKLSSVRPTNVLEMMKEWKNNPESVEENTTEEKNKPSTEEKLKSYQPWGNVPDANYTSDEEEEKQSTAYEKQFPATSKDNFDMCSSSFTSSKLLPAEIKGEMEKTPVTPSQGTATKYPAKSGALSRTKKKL
PD-1 reversal – activators reversing PD-1 mediated T-cell inhibition; AID 2316; activation, % (no concentration beside the values); primary human CD4 T cells, PD-L1 beads, CellTiter-Glo 96 h; 29,000 tested, under 10 active; call rule not given here;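 note: 0% = median vehicle wells and 100% = positive control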
NOMO-1 viab – STK33 inhibitor candidate reducing NOMO-1 cell viability; inhibition, % (concentration not given with the values); 7.5% of 37,000 active; NOMO-1 AML viability, CellTiter-Glo luminescence, 72 h; AID 2330; in the data active = inhibition above about 80%; inconclusive = no clear call, values can overlap the other calls
* marks the source's active call; other numbers are inactive results; ? = inconclusive; . = not tested or not shown.

SMILES	STK33 inh	PD-1 reversal	NOMO-1 viab
COc1ccc(CN(C)C[C@H]2Oc3ccc(NC(=O)Nc4ccc(OC)cc4)cc3C(=O)N([C@@H](C)CO)C[C@H]2C)cc1	2	0	29
C[C@@H]1CN([C@H](C)CO)C(=O)c2cc(NS(=O)(=O)c3ccccc3)ccc2O[C@@H]1CN(C)C(=O)Nc1ccc(F)cc1	.	-2	4
C[C@@H]1CN([C@H](C)CO)C(=O)Cc2cc(NC(=O)Cc3ccccc3)ccc2O[C@H]1CN(C)Cc1ccncc1	-1	1	5
COc1ccc(S(=O)(=O)Nc2ccc3c(c2)C(=O)N([C@@H](C)CO)C[C@H](C)[C@H](CN(C)Cc2ccc(C(=O)Nc4ccccc4N)cc2)O3)cc1	.	0	109*
CCN(CC)CC(O)Cn1c2c(c3ccccc31)CCCC2=O (stereo not given)	1	3	21
C[C@@H]1CCCCO[C@@H](CN(C)C(=O)Nc2ccc(C(F)(F)F)cc2)[C@@H](C)CN([C@H](C)CO)C(=O)c2cc(NC(=O)Nc3ccccc3)ccc2O1	1	.	66
CC(CC(C)O[C@@H]1O[C@H](CO)[C@@H](O)[C@H](O)[C@H]1O)OC(=O)/C=C/c1ccc(O)cc1 (stereo not given in full)	3	2	10
Cc1ccc(N(C(C)C(=O)Nc2ccc(Cl)c(C(F)(F)F)c2)S(C)(=O)=O)cc1 (stereo not given)	0	-4	?
Cc1noc(C)c1NC(=O)N(C)C[C@H]1Oc2ccc(NS(=O)(=O)c3ccc(Cl)cc3)cc2C(=O)N([C@H](C)CO)C[C@H]1C	.	0	-1
C[C@H](CO)N1C[C@H](C)[C@H](CN(C)S(=O)(=O)c2ccc(F)cc2)Oc2c(NC(=O)CCCCCC(=O)Nc3ccccc3N)cccc2C1=O	.	0	95*
COc1ccc(CN(C)C[C@@H]2Oc3c(NS(=O)(=O)c4ccc(OC)cc4)cccc3C(=O)N([C@@H](C)CO)C[C@H]2C)cc1	.	.	-3
C[C@H]1CN([C@@H](C)CO)C(=O)c2cc(NS(=O)(=O)c3ccc(F)cc3)ccc2O[C@@H]1CN(C)Cc1ccc(-c2ccccc2)cc1	.	0	100*
C[C@@H]1CN([C@@H](C)CO)C(=O)c2cc(NC(=O)Nc3cccc4ccccc34)ccc2O[C@@H]1CN(C)Cc1ccc(Oc2ccccc2)cc1	.	.	114*
CC1(C)CC(=O)C=C(Sc2nc3cc(Cl)ccc3s2)C1	3	-45	120*
[N-]=[N+]=Nc1ccccc1C[C@@]1(C(=O)NCCN2CCOCC2)N=C(c2ccc(OCCCO)cc2)O[C@@H]1c1ccccc1	1	.	.
C[C@H]1CN([C@@H](C)CO)C(=O)c2cc(NC(=O)Nc3ccc(C(F)(F)F)cc3)ccc2O[C@@H]1CN(C)Cc1ccc(C(F)(F)F)cc1	0	-13	114*
Cc1ccc(S(=O)(=O)Nc2cccc3c2O[C@@H](CN(C)Cc2ccc4c(c2)OCO4)[C@H](C)CN([C@@H](C)CO)C3=O)cc1	.	2	2
CC(=O)Nc1cccc(NC(=O)CNc2ccc(C(F)(F)F)cc2[N+](=O)[O-])c1	4	1	-12
COC(=O)c1c(NC(=O)CC2Sc3ccccc3NC2=O)sc(C)c1C (stereo not given)	1	-1	5
C[C@@H]1O[C@@H](O[C@H]2[C@H](O[C@H]3CC[C@@]4(C)C(CC[C@]5(C)C4CC=C4C6CC(C)(C)CC[C@]6(C(=O)O[C@@H]6O[C@H](CO[C@@H]7O[C@H](CO)[C@@H](O[C@@H]8O[C@@H](C)[C@H](O)[C@@H](O)[C@H]8O)[C@H](O)[C@H]7O)[C@@H](O)[C@H](O)[C@H]6O)CC[C@]45C)C3(C)C)OC[C@H](O)[C@@H]2O)[C@H](O)[C@H](O)[C@H]1O (stereo not given in full)	-5	.	.
C[C@H]1CN([C@@H](C)CO)C(=O)Cc2cc(NC(=O)CCCCCC(=O)Nc3ccccc3N)ccc2O[C@H]1CN(C)Cc1ccc(-c2ccccc2)cc1	.	-3	142*
C[C@H]1CN([C@@H](C)CO)C(=O)c2cccc(NC(=O)C3CCOCC3)c2O[C@@H]1CN(C)S(=O)(=O)c1ccccc1	.	0	-10
C[C@H]1CN([C@@H](C)CO)C(=O)Cc2cc(NS(=O)(=O)c3ccccc3)ccc2O[C@H]1CN(C)Cc1ccc(Oc2ccccc2)cc1	3	.	70
C[C@@H]1CN([C@@H](C)CO)C(=O)c2cccc(NC(=O)NC3CCCCC3)c2O[C@@H]1CN(C)Cc1ccc(Cl)c(Cl)c1	.	-2	100*
COc1ccc(S(=O)(=O)Nc2ccc3c(c2)C(=O)N([C@H](C)CO)C[C@@H](C)[C@@H](CN(C)Cc2ccc(C(F)(F)F)cc2)O3)cc1	.	-1	108*
SMILES	STK33 inh	PD-1 reversal	NOMO-1 viab
COc1ccc(CN(C)C[C@@H]2Oc3ccc(NC(=O)Nc4ccccc4)cc3C(=O)N([C@H](C)CO)C[C@H]2C)cc1	.	.	-1
C[C@H]1CN([C@@H](C)CO)C(=O)c2cc(NC(=O)Nc3ccccc3)ccc2O[C@@H]1CN(C)Cc1ccc(Oc2ccccc2)cc1	.	2	97*
C[C@H](CO)N1C[C@H](C)[C@H](CN(C)S(C)(=O)=O)Oc2ncc(-c3ccccc3)cc2C1=O	-2	.	.
Cc1cccc(CN(C)C[C@H]2OCc3cn(nn3)CCCC(=O)N([C@H](C)CO)C[C@H]2C)c1	4	.	.
Cc1cc2nc(Nc3nc4ccccc4c(=O)[nH]3)nc(C)c2cc1C	-1	-4	127*
O=c1cc(O)c2sc3nc(-c4cccnc4)c4c(c3c2[nH]1)CCCC4	.	0	106*
C[C@@H]1CN([C@@H](C)CO)C(=O)c2cc(NC(=O)Nc3ccc(F)cc3)ccc2O[C@@H]1CN(C)Cc1ccc2c(c1)OCO2	.	1	19
COc1ccc(OCC(=O)Nc2cc(-c3nnc(OC)c4ccccc34)ccc2N2CCCCC2)cc1	3	2	89*
COc1ccc(S(=O)(=O)Nc2ccc3c(c2)C(=O)N([C@@H](C)CO)C[C@@H](C)[C@H](CN(C)CC2CC2)O3)cc1	.	2	7
Cc1ccc(S(=O)(=O)Nc2ccc3c(c2)C(=O)N([C@@H](C)CO)C[C@@H](C)[C@@H](CN(C)C(=O)Nc2ccc(C(F)(F)F)cc2)O3)cc1	2	-3	111*
C[C@@H]1CN([C@@H](C)CO)C(=O)c2cc(NC(=O)Cc3cn(C)c4ccccc34)ccc2O[C@@H]1CN(C)Cc1ccc(C(=O)Nc2ccccc2N)cc1	.	-3	99*
CN(CC(=O)Nc1ccc(Oc2ccccc2)cc1)S(=O)(=O)c1ccc(F)cc1	0	-1	16
COc1ccc(S(=O)(=O)N(C)C[C@@H]2Oc3ccc(NC(=O)c4ccncc4)cc3C(=O)N([C@H](C)CO)C[C@@H]2C)cc1	.	0	8
C[C@@H]1CN([C@@H](C)CO)C(=O)c2cccc(N(C)C)c2O[C@H]1CN(C)Cc1ccc(C(=O)Nc2ccccc2N)cc1	.	-2	90*
Cc1sc(NC(=O)Cn2nc(C(F)(F)F)cc2C)c(C(N)=O)c1C	.	-1	118*
Cc1noc(COc2ccccc2)c1C(=O)Sc1ccc(F)cc1F	.	-3	123*
COC(=O)c1sc(SCCOC(=O)c2ccccc2Cl)c2c1CC(C)(C)CC2=O	.	1	6

Assay outcomes from PubChem BioAssay.
